Laboratory results published in PubChem BioAssay (Tox21).
Several values for one entry are separate records, joined by “and”; a condition that tells them apart may be missing. Identical values can stand only once. Inconclusive results are not listed. Entries that show only a call come without a potency. Some structures have more than one record in an assay (separate samples or runs), and their calls can disagree. Activity calls are given as the source filed them. Calls follow the shape of the dose curve; as a rule, active = well fitted cell-killing curve with a large enough effect in the repeat runs; inconclusive = weak or mixed curves, or effect the other way; inactive = flat fitted curve, though single readings scatter.

Assay: qHTS assay to identify small molecule antagonists of the androgen receptor (AR) signaling pathway using the MDA cell line in the presence of 0.5 nM R1881 - cell viability counter screen (AID 1259242); also: nearly all actives have a fitted effect of over 45% in size
Settings: MDA-kb2 viability, CellTiter-Fluor protease fluorescence, 16 h; series mostly up to 92.4 µM
From the text: U.S. Tox21 Program National Center for Advancing Translational Sciences [NCATS] NIH Chemical Genomics Center [NCGC] U.S. Environmental Protection Agency [EPA] National Institutes of Environmental Health Sciences [NIEHS] National Toxicology Program [NTP] U.S. Food and Drug Administration [FDA] Tox21 Assay Overview: Androgen receptor (AR) is an important member of the nuclear receptor family. Its signaling plays a critical role in AR-dependent prostate cancer and other androgen related diseases. Considerable attention has been given in the past decades to develop methods to study and screen for the environmental chemicals that have the potential to interfere with metabolic homeostasis, reproduction, developmental and behavioral functions. Therefore AR binding assay for screening androgen antagonists can be used to identify potential endocrine disruptors. MDA-kb2 cells (from ATCC, deposited by Wilson et al.) were used to screen for AR inhibitors against Tox21 compound libraries. These cells are human breast carcinoma cells that were stably transfected with a luciferase reporter gene under control of the MMTV promoter that contains response elements for both androgen receptor (AR) and glucocorticoid receptor (GR). The current screening for identification of AR inhibitors against Tox21 libraries used lower concentration of (0.5 nM) R1881 as a stimulator. The cytotoxicity of the Tox21 compound libraries against MDA-kb2 cell line was tested by measuring live-cell protease activity using CellTiter-Fluor assay in the same wells.
Tox21 Assay Protocol Summary: MDA-kb2 cells (cells cultured without CO2) were dispensed at 3,000 cells/well in 4 uL of culture medium into white wall/solid-bottom 1536-well plates (Corning Life Sciences, Corning, NY) using a Multidrop Combi (ThermoFisher Scientific, Waltham, MA) dispenser. After the assay plates were incubated at a 37C and 0% CO2 for 5 hr, 23 nL of compounds dissolved in DMSO, positive controls or DMSO only was transferred to the assay plate by a Pintool station (Kalypsys, San Diego, CA). The transfer of compounds was followed by the addition of 1 uL of 0.5 nM (final concentration) agonist (R1881)/culture medium using a Flying Reagent Dispenser (FRD, Aurora Discovery, San Diego, CA). The plates were incubated at 37C and 0% CO2 for 16 hr. For cytotoxicity assay, 1 uL of CellTiter-Fluor reagent (Promega Corporation, Madison, WI) was added to each well using the FRD and after 30 min incubation at 37C and 0% CO2, The fluorescence intensity was measured using ViewLux plate reader (PerkinElmer, Shelton, CT).
Potency is read from the fitted curve at half-maximal effect.

| Structure (SMILES) | Potency | viability change, negative = cytotoxic |
| --- | --- | --- |
| CC[C@H](C)COC(=O)/C=C/c1ccc(N=Cc2ccc(OC)cc2)cc1 | inactive |  |
| CN(C)CCN1CCN(c2cccc(Cl)c2)C1=O | inactive |  |
| C=Cc1ccccc1C=C | inactive |  |
| Cc1ccc(C(=O)O)cc1 | inactive |  |
| COC(=O)c1ccccc1OC | inactive |  |
| O=C(O)c1cc(=O)c2ccccc2o1 | inactive |  |
| Cc1cc(C(C#N)c2ccc(Cl)cc2)c(Cl)cc1NC(=O)c1cc(I)cc(I)c1O (stereo not given) | inactive |  |
| NC(=S)NC(N)=S | inactive |  |
| O=c1[nH]c(=O)n([C@H]2C[C@H](O)[C@@H](CO)O2)cc1F | inactive |  |
| CC(C)NC[C@@H](O)COc1ccc(CC(N)=O)cc1 | inactive |  |
| O=C1CCCCCCCCCCCCCCCO1 | inactive |  |
| CC(=O)CC(=O)Nc1ccc(S(=O)(=O)O)cc1 | inactive |  |
| CCC(C)[O-].CCC(C)[O-].CCOC(=O)/C=C(/C)[O-].[Al+3] | inactive |  |
| C=C(C)c1cccc(C(=C)C)c1 | inactive |  |
| CC(C)(C)NSc1nc2ccccc2s1 | inactive |  |
| Nc1ccc(Oc2ccc(Cl)cc2)cc1 | inactive |  |
| CCC(COC(=O)CCS)(COC(=O)CCS)COC(=O)CCS | inactive |  |
| CC(C)(C)c1csc(-c2cc3cc(OCc4ccccc4CC(=O)O)ccc3o2)n1 | inactive |  |
| CCN1C(=O)c2ccccc2C1Nc1ccc(OCCN2CCCCC2)cc1 (stereo not given) | inactive |  |
| COC1=C(OC)C(=O)C(CCCCCCCCCCO)=C(C)C1=O | inactive |  |

| Structure (SMILES) | Potency | viability change, negative = cytotoxic |
| --- | --- | --- |
| CCCCCCCCCCCCOC(=O)c1ccc(O)cc1 | inactive |  |
| COC(=O)c1ccccc1C | inactive |  |
| Cc1c(N)cccc1C(F)(F)F | inactive |  |
| O=S(=O)(O)c1ccc(Nc2nc(Nc3ccc(/C=C/c4ccc(Nc5nc(Nc6ccc(S(=O)(=O)O)cc6)nc(N(CCO)CCO)n5)cc4S(=O)(=O)O)c(S(=O)(=O)O)c3)nc(N(CCO)CCO)n2)cc1 | inactive |  |
| Nc1cc(Cl)c(O)c(Cl)c1 | inactive |  |
| CCc1cccc(CC)c1NC(=O)CN(CC(=O)O)CC(=O)O | inactive |  |
| Cc1c2ccccc2c(C)c2c1ccc1ccccc12 | inactive and 61.1 µM (active) |  |
| Nc1nc(N)nc(-c2cc(Cl)ccc2Cl)n1 | inactive |  |
| O=S(=O)(O)c1ccc(N=Nc2c(O)ccc3ccccc23)cc1 | 30.6 µM (active) |  |
| CCCC1CCC(=O)CC1 | inactive |  |
| CCCCCCCCCCCCOCCOCCOCCOCCOCCOCCOCCOCCOCCO | 21.1 µM (active) |  |
| CCCC(=O)OC(C)(C)Cc1ccccc1 | inactive |  |
| C#C[C@]1(OC(C)=O)CC[C@H]2[C@@H]3CCC4=C/C(=N/O)CC[C@@H]4[C@H]3CC[C@@]21CC | inactive |  |
| O=C(O)c1cc(-c2ccc(F)cc2F)ccc1O | inactive |  |
| O=C(O)O |  | 0.635% [at 8.39 µM] (inactive) |
| CCc1oc2ccccc2c1C(=O)c1cc(I)c(O)c(I)c1 | inactive |  |
| c1cnccn1 | inactive |  |
| c1ccc(SSc2ccccc2)cc1 | inactive |  |
| COc1ccc(-c2coc3cc(O)ccc3c2=O)cc1 | inactive |  |
| CCCC(=O)OCCc1ccccc1 | inactive |  |
